# Sampled rows, rich in hits. Any-hit rate of the full collection: about 0.35%.
# PvdQ inh: P. aeruginosa PvdQ acylase inhibitors, primary screen, biochemical, fluorescence, plate reader and imaging, single point | actives 0.063% (n = 340,000) | inhibition, % at 10 µM | AID 488965, 2010 | purified PvdQ acylase | PvdQ acylase [Pseudomonas aeruginosa LESB58]; in the data active = inhibition above about 30%, passing the limit was not always enough
# ERAP1 HTS inh: human ERAP1 aminopeptidase inhibitors, primary screen, biochemical, single point, plate reader | inhibition, % at 10.7 µM | AID 652197, 2013 | recombinant ERAP1, Leu-AMC fluorescence, 60 min | actives 0.15% (n = 340,000);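 active = mean replicate inhibition of at least 30%, or all replicates individually reaching that 30% level; inactive = mean below 30% and not every replicate reaching it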
# Rtt109 Vps75: inhibitors of C. albicans Rtt109/Vps75 HAT, primary screen, biochemical, ThioGlo CoA-SH fluorescence, plate reader; Histone acetyltransferase RTT109 (Candida albicans (strain SC5314 / ATCC MYA-2876)), …; purified Rtt109/Vps75, 4 h; inhibition, % at 34.9 µM; actives 0.16% (n = 330,000); AID 540336, 2011;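 active = inhibition of at least 50% in every replicate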
# Target sequence (Q5AAJ8 whole entry, looked up): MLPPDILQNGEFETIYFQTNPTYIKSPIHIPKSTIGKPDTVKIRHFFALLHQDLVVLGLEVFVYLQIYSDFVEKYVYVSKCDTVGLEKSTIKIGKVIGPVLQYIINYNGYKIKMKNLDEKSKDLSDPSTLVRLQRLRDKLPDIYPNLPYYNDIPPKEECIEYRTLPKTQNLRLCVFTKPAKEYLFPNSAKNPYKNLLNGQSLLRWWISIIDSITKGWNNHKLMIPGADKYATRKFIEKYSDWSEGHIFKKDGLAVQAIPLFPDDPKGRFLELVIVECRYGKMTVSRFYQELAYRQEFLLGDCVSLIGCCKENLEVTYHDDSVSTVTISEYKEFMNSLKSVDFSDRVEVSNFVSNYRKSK
# PDI turbidity: inhibitors of human PDI, primary screen, biochemical, turbidity, single point, plate reader. Protein disulfide-isomerase (Homo sapiens), P07237. PDI insulin aggregation turbidity, A650, 90 min. inhibition, % at 10 µM. actives 0.052% (n = 350,000). AID 588391, 2011;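 active = mean inhibition across replicates of 30% or more, whatever share of single replicates reach that level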
# ERp5 block: inhibitors of ERp5-driven insulin aggregation, primary screen, biochemical, turbidity, absorbance 650 nm, single point; 90 min; inhibition, % at 9.99 µM; actives 0.05% (n = 350,000); Protein disulfide-isomerase A6 (Homo sapiens), Q15084;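 active = mean replicate inhibition above about 25%, with every replicate also reaching it, limit read from the data, passing the limit was not always enough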
# A number is an active result; - = inactive; . = not tested or not shown.
SMILES,PvdQ inh,ERAP1 HTS inh,Rtt109 Vps75,PDI turbidity,ERp5 block
C[C@H](CO)N1C[C@H](C)[C@H](CN(C)C)Oc2cc(Br)ccc2S1(=O)=O,.,-,.,.,-
Cc1ccc(NC(=S)N(CCCN2CCCC2)Cc2cccn2Cc2ccc(Cl)cc2)cc1Cl,-,-,-,-,-
O=C(CN1CCCCC1)n1c2ccccc2c2ccccc21,-,-,55.8,-,-
C[C@@H]1CN([C@@H](C)CO)C(=O)c2cc(-c3ccc(C(=O)N(C)C)cc3)cnc2O[C@@H]1CN(C)C(=O)c1ccncc1,.,-,.,.,-
CCN(C(=O)c1cc2c(=O)n3ccccc3nc2n1C)C1CCCCC1,-,-,-,-,-
CCC(=O)Nc1ccc2c(c1)OC[C@@H](C)N(Cc1cncnc1)C[C@@H](C)[C@@H](OC)CN(C)C2=O,.,-,.,.,-
Cc1ccc(CN2C(=O)CCC2C(=O)NCCN2CCN(c3cccc(Cl)c3)CC2)cc1 (centres undefined),-,30.6,-,-,-
O=C(NCCCN1CCCC1=O)c1ccc(S(=O)(=O)Nc2ccccc2F)cc1,-,-,-,-,-
CN(C)C(=O)C[C@@H]1C[C@@H]2c3cc(NC(=O)Nc4ccc(F)cc4)ccc3O[C@@H]2[C@H](CO)O1,.,-,.,.,-
Cn1ccsc1=NC(=O)c1ccc(=O)[nH]c1,-,34,-,-,-
COc1ccc(C[C@H]2CN3C(=NC[C@@H]3Cc3ccc(O)cc3)N2C[C@H](C)NC(=O)CCC2CCCCC2)cc1,-,-,-,-,-
COC(=O)c1ccc(/C=C(\C#N)c2ccccn2)cc1,71,-,-,-,-
CCCCC(=O)Nc1nc2c(OC)ccc(OC)c2s1,-,-,-,.,-
CCOC(=O)C(C)N1C(=O)S/C(=C/c2ccc3c(c2)n(C)c(=O)n3C)C1=O (centres undefined),-,-,53.7,-,-
CC(C)(C)c1cc(NC(=O)c2ccco2)no1,-,-,-,-,27.7
C[C@@H]1CN([C@@H](C)CO)C(=O)c2cc(C#CCC3CCCC3)cnc2O[C@H]1CN(C)C(=O)CC1CC1,.,-,.,.,-
CCCCS(=O)(=O)/C=C\C1C2C=CC(C2)C1S(=O)(=O)CCCC (centres undefined),-,.,-,-,.
Cc1ccc2nc(-c3ccc(NS(=O)(=O)c4ccc(F)cc4)cc3)sc2c1,30.2,.,-,-,.
CC(C)CC#Cc1cnc2c(c1)C(=O)N([C@@H](C)CO)C[C@H](C)[C@@H](CN(C)C(=O)Cc1cccnc1)O2,.,-,.,.,-
O=C(OCc1nc2ccccc2s1)c1ccco1,45.5,-,-,-,-
Cc1ccc(C#N)c(SCc2nnc(-c3ccc(Cl)cc3)o2)n1,-,.,58,-,.
C[C@H](CO)N1C[C@H](C)[C@H](CN(C)C(=O)Nc2ccccc2)Oc2ncc(-c3cc4ccccc4o3)cc2C1=O,.,-,.,.,-
CC(=O)N(C)C[C@@H]1Oc2cc(-c3cccc(F)c3)ccc2S(=O)(=O)N([C@@H](C)CO)C[C@@H]1C,.,-,.,.,-
O=C(c1ccc(F)cc1)N1CC(=O)N2[C@H](C1)[C@H](c1ccc(C#CC3CCCCC3)cc1)[C@@H]2CO,.,-,.,.,-
COC(=O)c1ccc(COc2ccccc2/C=C(\C#N)C(=O)Nc2ccc(C)cc2C)cc1,-,37,-,-,-
SMILES,PvdQ inh,ERAP1 HTS inh,Rtt109 Vps75,PDI turbidity,ERp5 block
c1ccc(Nc2cccc3c(Nc4ccccc4)cccc23)cc1,-,.,-,-,-
Cc1noc(C)c1NC(=O)Nc1ccc2c(c1)C(=O)N([C@@H](C)CO)C[C@H](C)[C@@H](CN(C)CC1CC1)OCCCC[C@H](C)O2,.,-,.,.,-
CN(C)CCCN(C(=O)CCOc1ccccc1)c1nc2c(F)cccc2s1,-,.,98,-,-
c1ccc(Cn2nnc3c(Nc4ccc5c(c4)OCO5)nc(C4CC4)nc32)cc1,-,.,-,65.7,.
C[C@H](CO)N1C[C@H](C)[C@H](CN(C)S(=O)(=O)c2cn(C)cn2)Oc2ccc(NC(=O)Nc3cccc4ccccc34)cc2C1=O,.,-,.,.,-
O=C(Nc1cccc(N2C(=O)C=CC2=O)c1)c1cccs1,-,32.9,-,-,-
Cc1nc(SCc2ccc(O)c([N+](=O)[O-])c2)c([N+](=O)[O-])[nH]1,-,55.4,-,-,-
CO[C@@H]1CN(C)C(=O)c2ccc(NC(=O)c3ccc(F)cc3)cc2OC[C@@H](C)N(C)C[C@@H]1C,.,-,.,.,-
COc1cc(/C=C2\SC(=S)N(C(Cc3ccccc3)C(=O)O)C2=O)ccc1O (centres undefined),-,-,-,-,-
COc1cc(-c2nnc(SCC(=O)OC3CCCCC3)o2)cc(OC)c1OC,-,.,58.5,-,.
CCN(Cc1ccc(OC)c(F)c1)C(=O)C1CCCO1 (centres undefined),-,49.8,-,-,-
CCCNC(=O)N(C)C[C@H]1Oc2ncc(-c3ccncc3)cc2C(=O)N([C@H](C)CO)C[C@@H]1C,.,-,.,.,-
CCCc1nc2c(=O)n(C)c(=O)nc-2n(C)n1,-,-,-,159.5,84.7
CN1C(=O)c2cc(NC(=O)Cc3cccs3)ccc2OC[C@H]2O[C@H](CC(=O)N[C@@H]3CCN(Cc4ccccc4)C3)CC[C@H]21,.,-,.,.,-
CC1CCC2(CC1)NC(=S)N(c1ccccc1)N2 (centres undefined),-,.,95,-,.
Cc1cc(NC(=O)c2ccc(Br)c([N+](=O)[O-])c2)no1,64.0,-,-,-,-
CC1CN(C(=O)c2cc3c(=O)n4ccccc4nc3n2C)CC(C)O1 (centres undefined),-,38,-,-,-
CCC(=O)N(C)C[C@H]1Oc2ncc(C#Cc3ccncc3)cc2C(=O)N([C@H](C)CO)C[C@H]1C,.,76.1,.,.,-
O=C(Cc1cc(=O)oc2cc(O)ccc12)N[C@@H](Cc1c[nH]c2ccccc12)C(=O)O,-,-,-,-,-
COc1cc(OC)cc(C(=O)Nc2cccc(-c3ccc(N4CCOCC4)nn3)c2)c1,-,-,-,-,-
CC(=O)C1=C(O)C(=O)N(CCc2c[nH]c3ccccc23)C1c1ccccc1 (centres undefined),-,-,-,-,-
CCN(CC)c1nc2c(c(=O)[nH]c(=O)n2C)n1CCOc1ccccc1,-,-,58,-,-
Cc1noc(C)c1S(=O)(=O)N(C)C[C@@H]1Oc2c(cccc2N(C)C)C(=O)N([C@H](C)CO)C[C@@H]1C,.,-,.,.,-
C[C@@H]1CN([C@@H](C)CO)C(=O)c2cc(C#CC3(O)CCCC3)cnc2O[C@H]1CN(C)C(=O)Cc1cccnc1,.,-,.,.,27.8
O=C(C[C@@H]1C[C@H]2c3cc(NC(=O)C4CCOCC4)ccc3O[C@H]2[C@H](CO)O1)NCc1ccncc1,.,-,.,.,-
Cc1cc(C)nc(N(C#N)Cc2ccc([N+](=O)[O-])cc2)n1,49,-,-,-,-
COC(=O)C1C(c2ccccc2)C(C(=O)O)C1c1ccccc1 (centres undefined),-,-,-,-,-
